Source: PubChem (several laboratories)
Mdm2 MdmX PPI: disrupts the human Mdm2-MdmX interaction; O15151+Q00987; AID 485346; 330,000 tested, 3% active; SaOS-2 split-luciferase Mdm2/MdmX complementation, luminescence; inhibition, % at 8 µM;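 active = inhibition of at least 50% at 8 µM in the primary screen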
Target sequence (O15151 whole entry, looked up): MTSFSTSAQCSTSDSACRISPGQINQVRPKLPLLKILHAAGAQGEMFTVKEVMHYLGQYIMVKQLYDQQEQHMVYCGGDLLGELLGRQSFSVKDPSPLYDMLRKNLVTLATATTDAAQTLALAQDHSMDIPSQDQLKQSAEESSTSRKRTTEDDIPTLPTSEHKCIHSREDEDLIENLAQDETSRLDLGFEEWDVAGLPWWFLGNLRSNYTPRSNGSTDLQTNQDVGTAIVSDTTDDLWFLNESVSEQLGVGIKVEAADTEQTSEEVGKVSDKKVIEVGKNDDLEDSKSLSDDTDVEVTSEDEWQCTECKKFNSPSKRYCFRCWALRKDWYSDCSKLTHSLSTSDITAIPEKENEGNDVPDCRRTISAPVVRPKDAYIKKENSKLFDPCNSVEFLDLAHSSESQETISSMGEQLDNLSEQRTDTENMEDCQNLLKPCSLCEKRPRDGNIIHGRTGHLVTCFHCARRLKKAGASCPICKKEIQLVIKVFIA
Target sequence (Q00987 whole entry, looked up): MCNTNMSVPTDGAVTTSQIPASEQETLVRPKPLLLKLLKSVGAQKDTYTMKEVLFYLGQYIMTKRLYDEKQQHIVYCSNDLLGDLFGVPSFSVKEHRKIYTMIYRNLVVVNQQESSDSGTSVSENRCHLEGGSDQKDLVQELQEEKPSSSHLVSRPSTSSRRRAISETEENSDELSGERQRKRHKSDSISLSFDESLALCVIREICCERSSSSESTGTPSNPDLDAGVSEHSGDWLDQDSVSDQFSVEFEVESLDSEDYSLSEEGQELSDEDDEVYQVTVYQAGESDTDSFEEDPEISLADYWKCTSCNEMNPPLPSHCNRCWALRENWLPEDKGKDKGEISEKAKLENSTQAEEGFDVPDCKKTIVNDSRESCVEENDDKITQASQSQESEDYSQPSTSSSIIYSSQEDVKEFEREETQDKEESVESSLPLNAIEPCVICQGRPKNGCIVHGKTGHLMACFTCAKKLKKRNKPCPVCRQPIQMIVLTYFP
HSP90 inh: blocks HSP90-mediated luciferase refolding in reticulocyte lysate | 290,000 tested, 0.91% active | Rabbit reticulocyte lysate, luciferase refolding luminescence, 3 h | inhibition, % at 5.6 µM | AID 1789;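 active = inhibition above the screen-wide mean plus 3 SD, computed separately per campaign, cut at about 16% in these data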;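 note: 0% = DMSO wells and 100% = 60 µM geldanamycin wells; inhibitors lower the luminescence because luciferase stays unfolded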
KKLEB tox: CF airway cell cytotoxicity counter-screen; activity change (cytotoxicity), % at 5 µM; AID 602141; KKLEB CF airway cells viability, ATPlite luminescence, overnight; stronger effect = lower value; cells stimulated with P. aeruginosa culture filtrate; 360,000 tested, 0.36% active;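 active = corrected activity change at or below -50% at 5 µM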
LGR2 antag: inhibitors of bursicon-induced Drosophila LGR2 receptor cAMP signaling. inhibition, % at 9.99 µM. 380,000 tested, 0.35% active. AID 720647. HEK293 LGR2, CRE-luciferase, bursicon-stimulated, 4 h;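 active = drop in luminescence signal, shown as inhibition above about 50% in the replicate tests, limit read from the data, passing the limit was not always enough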;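 note: agonist challenge used bursicon conditioned medium at about half maximal strength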
CF NFkB block: cystic fibrosis NF-kB activation inhibition | AID 588850 | inhibition, % at 5 µM | 360,000 tested, 0.86% active | KKLEB NF-kB-GFP reporter, PAF-induced, GFP fluorescence overnight;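 active = at least 50% inhibition at 5 µM, scaled per plate between neutral and stimulator controls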;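 note: PAF is a Pseudomonas aeruginosa culture filtrate used as stimulus; plate controls were PAF-stimulated DMSO wells for no effect and unstimulated DMSO wells for full effect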
Peg3 prom inh-1: inhibitors of Peg3 promoter; 360,000 tested, 1.7% active; AID 588405; inhibition, % at 20 µM; HeLa PEG-Prom luciferase reporter, luminescence, overnight;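 active = inhibition of at least 50% at 20 µM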
Mdm2-MdmX conf: human Mdm2/MdmX binding inhibition, confirmed. shares compounds with Mdm2 MdmX PPI. luminescent assay. inhibition, % at 8 µM. 10,000 tested, 55% active. AID 489028; in the data active = inhibition above about 40%
FLuc counter: inhibits full-length luciferase, flagging false Mdm2/MdmX hits | shares compounds with Mdm2 MdmX PPI | SaOS-2 full-length luciferase counterscreen, luminescence | inhibition, % at 8 µM | 6,200 tested, 77% active | AID 504607;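 active = mean inhibition at 8 µM reaching about 37%, which flags the compound as non-specific, limit read from the data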;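 note: p53-null SaOS-2 cells with luciferase driven by a doxycycline-inducible promoter; compound on cells about two nights before reading with doxycycline added after day one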
Peg3 prom inh-2: confirmation of Peg3 promoter inhibitors; shares compounds with Peg3 prom inh-1; HeLa PEG-Prom luciferase reporter, luminescence, overnight; inhibition, % at 20 µM; 1,300 tested, 84% active;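 active = at 20 µM dose, 40% or more inhibition averaged across four replicates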
* marks the source's active call; other numbers are inactive results; / = no result given. This is a sample that favours compounds with a hit; in the whole collection about 3.6% have one here.

SMILES	Mdm2 MdmX PPI	HSP90 inh	KKLEB tox	LGR2 antag	CF NFkB block	Peg3 prom inh-1	Mdm2-MdmX conf	FLuc counter	Peg3 prom inh-2
CC(C)C[C@@H](CN1CCCC1CN1C(=S)NC[C@@H]1Cc1ccc(O)cc1)N1C[C@H](Cc2ccccc2)N(CC2CCCCCC2)C1=S (stereo partly specified)	/	/	17	29	0	5	/	/	/
COc1cc(OC)c2cc(C(=O)N/N=C/c3ccccc3O)[nH]c2c1	73*	-2	-3	12	-2	72*	68*	38*	59*
COc1ccc(OC)c(-c2cc(C(=O)N3CCN(c4ncccn4)CC3)c3ccccc3n2)c1	38	2	-4	/	-4	55*	/	/	52*
COc1ccc(C2Nc3cccc4cccc(c34)N2)cc1	2	7	16	4	-10	2	/	/	/
Cc1cc(C(=O)Nc2cccc3c2O[C@H](CN(C)Cc2ccc(-c4ccccc4)cc2)[C@@H](C)CN([C@@H](C)CO)C3=O)n(C)n1	/	/	/	-2	/	/	/	/	/
CCOc1ccc2nc(N/C(N)=N/C(=S)Nc3ccc(OC)cc3)nc(C)c2c1	28	0	-9	-14	-21	8	/	/	/
Cc1cccc2c1-c1sc(C(=O)NCCCN3CCCC(C)C3)cc1CO2 (stereo unspecified)	67*	0	-14	-11	9	76*	49*	59*	99*
CCOc1ccc(C(NC(=O)c2ccco2)c2ccc(OC)c(OC)c2)cc1 (stereo unspecified)	17	-1	9	/	-20	6	/	/	/
COc1ccc(CN(C)C[C@@H]2Oc3ccc(NS(=O)(=O)c4ccc(C)cc4)cc3C(=O)N([C@@H](C)CO)C[C@@H]2C)cc1	/	/	/	6	/	/	/	/	/
CN(C)CCNc1ccc2nnn3c4ccc(O)cc4c(=O)c1c23	/	/	-17	-11	-30	75*	/	/	56*
O=C(NC1(Cc2ccccc2)CCN(Cc2ccc(-c3ccccc3)cc2)C1=O)c1ccccc1 (stereo unspecified)	63*	/	-17	56*	9	85*	41*	77*	/
Cc1ccc(NC(=O)c2c(C)noc2-c2snnc2C)cc1	2	3	-2	/	11	21	/	/	/
COc1ccc(CNCCc2ccccc2)cc1OCC(N)=O	4	0	-14	/	-4	-9	/	/	/
O=C(N[C@H]1CC[C@@H](CCNS(=O)(=O)c2ccc(Cl)cc2)O[C@@H]1CO)c1cnccn1	/	/	/	4	/	/	/	/	/
O=C(Nc1ccccc1)c1nc[nH]c1C(=O)NCCCCCCNC(=O)c1[nH]cnc1C(=O)Nc1ccccc1	87*	/	-8	/	7	62*	33	/	57*
COc1ccc2c3c(n(C)c2c1)[C@H](CO)N(S(C)(=O)=O)CC31CCN(C(=O)C2CC2)CC1	/	/	/	4	/	/	/	/	/
Cc1ccc(-n2nc3c(N4CCC(C(=O)NCCc5cccs5)CC4)nnc(C)c3c2C)cc1	55*	4	-14	-2	33	60*	37	89*	37
CCOC(=O)c1cccc(Nc2nc(-c3cccnc3)nc3ccccc23)c1	70*	-3	-14	/	12	63*	36	/	90*
Cc1ccc(-c2cc(C(=O)N3CCN(c4ccccc4O)CC3)c3ccccc3n2)cc1	57*	/	-13	-1	24	-113	32	/	/
Cc1nn(-c2cc(C(F)(F)F)ccc2Cl)c2nc(C(F)(F)F)[nH]c(=O)c12	17	2	2	31	-1	3	/	/	/
O=C(CCc1ccccc1)NC1(Cc2ccccc2)CCN(CCc2cccs2)C1=O (stereo unspecified)	22	/	5	-33	-4	11	/	/	/
CSc1nnc(-c2ccccc2N=Cc2c(C)[nH]n(-c3ccc4ccccc4c3)c2=O)c(=O)[nH]1	-10	6	2	9	-9	-143	/	/	/
CCN1C(=O)c2cccc3c(S(=O)(=O)Nc4nc(C)cs4)ccc1c23	73*	-4	-15	/	-100	-22	20	/	/
CCC(c1ccc(O)c(O)c1)C(CC)c1ccc(O)c(O)c1 (stereo unspecified)	/	/	-21	/	84*	100*	/	/	98*
CC(=O)Nc1sc(C)c(C)c1C(=O)OCC(=O)N(CC(C)C)c1c(N)n(Cc2ccccc2)c(=O)[nH]c1=O	100*	/	-96*	12	83*	101*	19	/	55*
SMILES	Mdm2 MdmX PPI	HSP90 inh	KKLEB tox	LGR2 antag	CF NFkB block	Peg3 prom inh-1	Mdm2-MdmX conf	FLuc counter	Peg3 prom inh-2
C/C=C/c1ccc([C@@H]2[C@H](CO)N(C(=O)CC)C23CN(S(C)(=O)=O)C3)cc1	/	/	/	2	/	/	/	/	/
COc1cccc(-c2sc3ccccc3c2-c2ccc(OCCN(C)C)cc2)c1	100*	/	-39	2	49	94*	25	/	99*
CCC1CCCCN1S(=O)(=O)c1ccc(C(=O)N(CCCN(C)C)c2nc3cc4c(cc3s2)OCO4)cc1 (stereo unspecified)	63*	2	-23	33	26	59*	43*	58*	70*
O=C(Nc1cc(S(=O)(=O)Nc2ccc(Cl)cc2)ccc1N1CCCCC1)c1ccc(F)cc1	72*	2	-3	10	20	37	35	/	/
CO[C@@H]1CN(C)C(=O)c2cc(NS(=O)(=O)c3ccc(-c4ccccc4)cc3)ccc2OC[C@@H](C)NC[C@@H]1C	/	/	/	-5	/	/	/	/	/
COc1ccccc1NC(=O)N1C[C@@H](O)COC[C@@H]2O[C@@H](CC(=O)NCCc3ccncc3)CC[C@H]21	/	/	/	-2	/	/	/	/	/
COc1ccc(OC)c(-c2csc(NC(=O)Cn3[nH]c(=O)c4ccccc4c3=O)n2)c1	67*	7	4	3	-26	55*	83*	50*	28
O=C(Nc1ccc2ccccc2n1)c1ccccc1Cl	-116	16	-6	-45	-19	-207	/	/	/
CCOc1ccc(Nc2oc(-c3ccco3)nc2C#N)cc1	8	0	-4	/	1	-75	/	/	/
C[C@@H]1[C@H]2[C@@H]3CC[C@@H](C3)[C@H]2CN[C@H]1c1cn(Cc2ccccc2)c2ccccc12	54*	/	-5	/	6	71*	31	/	54*
COc1ccc(-c2sc3ccccc3c2-c2ccc(OCCN3CCCCC3)cc2)cc1	88*	/	-14	-4	30	96*	20	/	79*
CCOC(=O)c1cc2c(=O)n3ccccc3nc2n(C(C)C)c1=NC(=O)c1c(-c2c(F)cccc2Cl)noc1C	36	-1	-3	-9	-20	64*	/	/	43*
